The full list was thinned out, with hits kept by preference.
Methyltransferases: Primary Screen for Target Class Profiling of Small Molecule Inhibitors of Methyltransferases; purified enzyme, MTase-Glo SAH luminescence; hits give low values; calls only at 40 µM; actives 3.9% (n = 25,000); AID 1745853, 2022; call rule not given here
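Each enzyme was assayed with SAM and its substrate. SAH formation detected by MTase-Glo luminescence; single-point 40 uM screen[…].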
Calls only; i = inactive; + = active, no number; ! = not confirmed by another sample.

SMILES | Methyltransferases
CC1(C(=O)NC2CCCCC2)Cn2c(cc3occc32)C(=O)N1CCN1CCCCCC1 (stereo not given) | i
CC(C)CCNC(=O)c1cc2n(n1)CC(C)(C(=O)NCCC(C)C)N(C)C2=O (stereo not given) | i
CNCCCN1c2ccccc2CCc2ccccc21 | i
CN1C(=O)c2cc(NC(=O)c3ccccc3Cl)ccc2N2CCN=C12 | i
Cc1cccc(CSc2nnc3n(Cc4ccccc4)c(=O)c4ccc(C(=O)NC(C)C)cc4n23)c1 | i
COc1ccccc1C(=O)N1CCN(c2nccc(Nc3ccccc3Cl)n2)CC1 | i
C[S+](CC[C@H](N)C(=O)[O-])C[C@H]1O[C@@H](n2cnc3c(N)ncnc32)[C@H](O)[C@@H]1O (stereo not given in full) | i
CC1CCCC(NC(=O)Cn2c(=O)oc3cc(S(=O)(=O)NCc4ccccc4)ccc32)C1C (stereo not given) | i
CN(CC(=O)Nc1cccc(F)c1)S(=O)(=O)c1ccc2[nH]c3c(c2c1)CCCC3 | i
CC(C)Cn1c(=O)c2ccccc2n2c(CCC(=O)NCc3ccccc3)nnc12 | i
CC1(C(=O)NCc2ccc(Cl)cc2)Cn2c(ccc2-c2ccco2)C(=O)N1Cc1ccc(F)cc1 (stereo not given) | i
COc1cccc(C(=O)Cn2nc3n(Cc4ccc(C)cc4)c(=O)c4ccccc4n3c2=O)c1 | i
O=C(C1CCCC1)N1CC2(CCN(Cc3cccnc3)CC2)Cc2ccccc21 | i
CNC(=O)c1cc(Oc2ccc3nc(N[C@@H]4CCCC[C@H]4O)sc3c2)ccn1 | i
Cc1cc(C)cc(NS(=O)(=O)c2cc3[nH]c(=O)[nH]c3cc2C)c1 | i
Cc1cnc(Nc2ccc(CN3CCOCC3)cc2)nc1Nc1cccc(S(=O)(=O)NC(C)(C)C)c1 | +
Cc1ccc(NS(=O)(=O)c2ccc3c(c2)[C@H]2C=CC[C@H]2[C@@H](c2ccccc2Cl)N3)cc1C | i
CN1CCC(CNc2ccc3ncc(-c4cccc(OC(F)(F)F)c4)n3n2)CC1 | +!
CCc1ccc(-c2cc3n(n2)CC(C)(C(=O)NC2CCCCC2)N(CCN(C)C)C3=O)cc1 (stereo not given) | i
COc1ccc2c(c1)C[C@H](C(=O)Nc1ccc(-c3cn[nH]c3)cc1OCCN(C)C)CO2 | +
CC(C)CC(NC(=O)OCc1ccccc1)C(=O)NC(CC(C)C)C(=O)NC(CCC(=O)O)C(=O)Nc1ccc2ccccc2c1 (stereo not given) | i
CC(CN1C(=O)c2ccc(-c3ccco3)n2CC1(C)C(=O)NC1CCCC1)c1ccccc1 (stereo not given) | i
CC1CCN(S(=O)(=O)c2cc3[nH]c(=O)[nH]c3cc2Cl)CC1 | i
COc1ccc2nc([C@H]3CCN(Cc4cccnc4)C3)[nH]c2c1 | i
O=C(CC1CCOC2(CCN(S(=O)(=O)c3ccc(F)cc3)CC2)C1)N1CCOCC1 (stereo not given) | i
SMILES | Methyltransferases
CCOc1ccccc1C(=O)N1CCC(c2n[nH]c(=O)n2Cc2ccc(OC)cc2)CC1 | i
CCOC(=O)c1cc2n(n1)CC(C)(C(=O)NC1CCC(C)CC1)N(c1cc(C)cc(C)c1)C2=O (stereo not given) | i
COc1ccc(CN2C(=O)c3ccc(-c4ccco4)n3CC2(C)C(=O)NC2CCCCCCC2)cc1 (stereo not given) | i
Cn1c(=O)c2[nH]c(-c3ccc(S(=O)(=O)O)cc3)nc2n(C)c1=O | +
Cc1cc(C)cc(NC(=O)Cn2nc3n(CCCOC(C)C)c(=O)c4ccccc4n3c2=O)c1 | i
COc1cc(Nc2ncc3c(n2)-c2ccc(Cl)cc2C(c2c(F)cccc2OC)=NC3)ccc1C(=O)O | +!
CC(C)Oc1ccc(CN2C(=O)c3cc(-c4ccccc4)nn3CC2(C)C(=O)NCc2ccccc2)cc1 (stereo not given) | i
CCOCCCN1C(=O)c2cc3ccccc3n2CC1(C)C(=O)NC1CCCC1 (stereo not given) | i
COc1ccc2c(OCc3nnc4ccc(-c5ccccc5)nn34)ccnc2c1 | i
Cc1c(OCc2cccc(-c3ccc(C(=O)O)cc3)c2)cc2c(c1C)C(=O)C(C1CCCC1)C2 (stereo not given) | +
COc1cc2c(NC3CCN(CC4CCCCC4)CC3)nc(N3CCCN(C(C)C)CC3)nc2cc1OCCCN1CCCCC1 | +!
COc1ccc(C2(O)CCC(N3CC[C@@H](NC(=O)CNC(=O)c4cccc(C(F)(F)F)c4)C3)CC2)cn1 (stereo not given in full) | +
O=C(Nc1ncc([N+](=O)[O-])s1)c1ccccc1O | i
CCCN1C(=O)c2c(C(=O)NCc3ccccc3Cl)ncn2CC1(C)C(=O)NCc1ccc(C)cc1 (stereo not given) | i
COc1ccc2cc3n(c2c1)CC(C)(C(=O)NC1CCCCC1)N(Cc1ccco1)C3=O (stereo not given) | i
Cc1noc(C)c1-c1cnc(Nc2ccc(F)c(Cl)c2)c2c1CCO2 | i
CCN1CCC2(CCC1=O)CN(Cc1ccc(C)c3ccccc13)CCN2C (stereo not given) | i
CCCCNC(=O)c1ccc2c(=O)nc3c(-c4ccc(OC)cc4)n[nH]n3c2c1 | i
COc1ccc2c(c1)C(CN1CCN(CC(=O)OC(C)(C)C)CC1)=CC(C)(C)O2 | i
CN(C)CCCN1c2ccccc2Sc2ccccc21 | i
CCN1CCN(C(=O)C2CCCN(Cc3ccncc3)CCC(=O)NCC2)CC1 (stereo not given) | i
C/C=C1\[C@H](O[C@@H]2O[C@H](CO)[C@@H](O)[C@H](O)[C@H]2O)OC=C(C(=O)OC)[C@H]1CC(=O)O | i
Nc1ncnc2c1ncn2C1CCCC1 | i
CCc1cc2c(cc3n2CC(C)(C(=O)NC2CCCCCC2)N(CCCc2ccccc2)C3=O)s1 (stereo not given) | i
CN(C)[C@@H]1CCc2[nH]c3ccc(NC(=O)c4ccc(F)cc4)cc3c2C1 | +
CC1(C(=O)NC2CCCC2)Cn2c(ccc2-c2ccccc2)C(=O)N1CCC1=CCCCC1 (stereo not given) | i
COc1ccc(C)cc1NC(=O)CCC[C@@H]1[C@H]2CCCN3CCC[C@@H](CN1C)[C@@H]23 | i
CNC(=O)[C@@H]1CN(C(=O)c2cc3cc(OC)ccc3[nH]2)C[C@H]1COC | i

Compound activity (PubChem BioAssay)
